BAZ2B inh = blocks human BAZ2B; AlphaScreen BAZ2B-H3K14Ac peptide displacement; Potency, µM (top dose mostly 114 µM), usual class: inhibitors; 360,000 tested, 4.4% active; AID 504333; further: nearly all actives have a fitted effect of over 60% in size
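BAZ2B (50 nM) with biotin-H3(5-23)K14Ac peptide (50 nM) in PBS pH 7.4, 0.01% Tween-20, preformed 30 min, then compound 30 min at room temperature; top concentration 110uM. AlphaScreen streptavidin donor/nickel chelate acceptor beads (10 ug/mL final), 20 min dark, signal read.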
Sfp inh = blocks B. subtilis Sfp PPTase activity | 310,000 tested, 3.5% active | Potency, µM, hits mostly inhibitors | Biochemical Sfp PPTase activity, qHTS | AID 1490 | Q9F4F7;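 further: the enzyme is Sfp with the accession as filed and its product quenches rhodamine fluorescence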
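Step 1, compound plus 15 nM Sfp-PPTase, 15 min, room temperature. Step 2, add rhodamine-CoA (5 uM) and BHQ-2-YbbR (12.5 uM). Step 3, read 525/598 nm fluorescence at 0 and 30 min.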
G9a inh = inhibitors of human histone lysine methyltransferase G9a. AID 504332. Q96KQ7. G9a H3K9 monomethylation, AlphaScreen, 2 h. 350,000 tested, 8.8% active. Potency, µM (doses to about 102 µM), actives largely listed as inhibitors; further: nearly all actives have a fitted effect of over 75% in size
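Readings reflect AlphaScreen signal from monomethyl-H3K9 antibody detection. HMT at 20 nM; substrate b-H3K9 500 nM; cofactor SAM 20 uM; 2 h RT reaction; compounds tested as titrations in qHTS with 15 min preincubation.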
JMJD2A Tudor = JMJD2A Tudor domain (human) inhibition | O75164 | AlphaScreen JMJD2A-Tudor / H3K4me3 peptide binding | Potency, µM (highest dose often 114 µM), most hits filed as inhibitors | 390,000 tested, 4.4% active; further: nearly all actives have a fitted effect of over 50% in size
HP1b chromo inh = HP1-beta chromodomain-methylated histone interaction inhibition; AlphaScreen HP1-beta / biotin-H3K9me3 peptide binding; Potency, µM (series often up to 114 µM), most hits filed as inhibitors; 390,000 tested, 0.56% active; further: nearly all actives have a fitted effect of over 70% in size
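Compound inhibition of the preformed complex between 50 nM HP1-beta and 50 nM biotinylated H3K9me3 peptide was read by AlphaScreen. Buffer was PBS pH 7.4 with 0.01% Tween-20. Incubations ran 30 min at room temperature, with 10 ug/mL donor/acceptor beads.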
Each line names hits and unclear results; the compound was inactive in the other large screens; ! = a repeat was not active. In the library only some 12% were active in any assay of this set; here they are far more common. The call rests on the fitted dose curve; in most records, active means well fitted curve in the direction sought with a large enough effect; inconclusive means small, poorly fitted or top-dose-only effect, or another doubt; inactive means no such curve, though single readings can be large; an effect the other way counts as inactive or inconclusive.

CCc1c(C)nc(SCC(=O)NNC(=O)c2ccco2)[nH]c1=O	none
O=C(N(c1ccccn1)c1ccccn1)C12CC3CC(CC(C3)C1)C2	G9a inh 79µM
Cc1ccc(C2C(C#N)=C(N)Oc3n[nH]c(-c4ccccc4)c32)o1 (stereo not drawn)	BAZ2B inh inconclusive, Sfp inh inconclusive, G9a inh 22µM, JMJD2A Tudor 16µM, HP1b chromo inh inconclusive
Cc1ccc2nc(N(CCN(C)C)C(=O)c3ccc4ccccc4c3)sc2c1	BAZ2B inh inconclusive, Sfp inh inconclusive, G9a inh 40µM, JMJD2A Tudor 45µM
O=C(CSc1nnc2scc(-c3ccccc3)n12)c1ccc2c(c1)OCCO2	G9a inh 89µM
COc1cc(CN2CCC(Cc3ccccc3)CC2)cc(OC)c1OC	BAZ2B inh 79µM, JMJD2A Tudor 25µM, HP1b chromo inh inconclusive (no result: G9a inh)
COC(=O)C1=C(C)N(C(C)C)C(=O)C1(NC(=O)c1ccccc1OC)C(F)(F)F (stereo not drawn)	none (no result: Sfp inh)
O=C(c1ccc(Cl)c(S(=O)(=O)N2CCCC2)c1)N1CCN(c2ncccn2)CC1	none
c1ccc(-c2csc3nnc(SCc4ccc5c(c4)OCCO5)n23)cc1	none
CC1(C)SC2c3ccccc3C(=O)N2[C@@H]1C(=O)O (stereo partly drawn)	none
O=C(NCC1CCCO1)c1ccc2c(=O)n(Cc3cccc(Br)c3)c(=S)[nH]c2c1 (stereo not drawn)	none
COc1cccc(-n2ccnc2SCC(=O)Nc2cccc(C)c2C)c1	BAZ2B inh inconclusive, G9a inh inconclusive (no result: Sfp inh)
CCOC(=O)C1CCCN(Cc2ccc(OC)cc2OC)C1 (stereo not drawn)	JMJD2A Tudor 1.3µM, HP1b chromo inh inconclusive
Cc1cc(C)cc(NC(=O)CSc2oc(-c3ccco3)nc2S(=O)(=O)c2ccccc2)c1	none (no result: Sfp inh)
O=C(O)CCc1ccc(-c2ccc(Br)cc2)n1-c1ccccc1O	G9a inh inconclusive (no result: Sfp inh)
CN(CC(=O)Nc1ccc(Cl)cc1)CC(=O)Nc1cccc(Br)c1	G9a inh 44.7µM
CCOc1ccc(N=Nc2c(C)[nH]n(-c3ccccc3)c2=O)cc1	BAZ2B inh inconclusive, Sfp inh inconclusive, JMJD2A Tudor inconclusive
Cc1ccc(NC(=O)c2c(C)oc3c2C2=NCCN2C=N3)cc1F	none (no result: Sfp inh)
COc1cccc2c1C(=N)c1c(O)c3c(c(O)c1C2=O)CC(O)(C(C)=O)CC3OC1CC(N)C(O)C(C)O1 (stereo not drawn)	JMJD2A Tudor 39.8µM, HP1b chromo inh inconclusive (no result: BAZ2B inh, Sfp inh, G9a inh)
CN1OC[C@@H]2CN(Cc3cc(Cl)cc(Cl)c3)[C@H](c3cccc(Oc4ccccc4)c3)C[C@@H]21	JMJD2A Tudor 89µM (no result: BAZ2B inh, Sfp inh, G9a inh)
CSc1nc2ncnc(N)c2[nH]1	G9a inh 45µM, JMJD2A Tudor 79µM
O=S(=O)(Nc1cccnc1)c1cccc(Cl)c1	none
Cc1nc(CS(=O)(=O)c2ccccc2)cc(Sc2ccc(Cl)cc2Cl)n1	none
CC(=O)c1cccc(NCC(=O)N2CCN(S(=O)(=O)c3ccccc3)CC2)c1	G9a inh inconclusive (no result: Sfp inh)
CCC(=O)N1c2ccc(S(=O)(=O)CCC(=O)NCc3cccc(OC)c3)cc2CC1C (stereo not drawn)	none (no result: BAZ2B inh, Sfp inh)
C[C@]12c3[nH]c4ccc(Cl)cc4c3CCN1C(=O)[C@@H](CC(=O)NCCC1=CCCCC1)C[C@@H]2C(=O)N1CCCCC1	none (no result: BAZ2B inh, Sfp inh, G9a inh)
Clc1ccc2[nH]c(-c3ccccc3)cc2c1	none
O=C(COC(=O)c1cc(S(=O)(=O)N2CCCC2)ccc1O)NCCc1ccccc1	G9a inh inconclusive (no result: Sfp inh)
C/C(=C(/CCO)SSCC1CCCO1)N(C=O)Cc1cnc(C)nc1N (stereo not drawn)	G9a inh 13µM (no result: Sfp inh)
CCNC(=S)NCc1ccc2[nH]c(C)cc2c1	BAZ2B inh inconclusive, G9a inh 50.1µM, JMJD2A Tudor inconclusive
C[N+]1(CCn2ccc3ccccc32)CCCCC1	G9a inh 50.1µM, JMJD2A Tudor 25.1µM
CS(=O)(=O)N1CCC(C(=O)N2CCN(c3ccccc3F)CC2)CC1	JMJD2A Tudor inconclusive
Cc1cc(=O)oc(C)c1C(=O)N[C@@H](Cc1ccccc1)C(=O)O	none
Cn1c(=O)c2[nH]c(Cc3cccc(O)c3)nc2n(C)c1=O	none (no result: BAZ2B inh, Sfp inh, G9a inh)
COc1cccc(NC(=O)C(OC(=O)c2cnc(C)cn2)c2ccccc2)c1 (stereo not drawn)	G9a inh 45µM (no result: Sfp inh)
Cc1cn(C2CC3OCC(NC(=O)C(NC(=O)OC(C)(C)C)C(C)OCc4ccccc4)C3O2)c(=O)[nH]c1=O (stereo not drawn)	none (no result: BAZ2B inh, G9a inh)
Cc1nc(SCC(=O)NCc2ccco2)nc(C)c1C	Sfp inh 50µM, G9a inh inconclusive
OC(CN1CCN(Cc2ccccc2)CC1)Cn1c2ccccc2c2ccccc21 (stereo not drawn)	BAZ2B inh inconclusive, G9a inh inconclusive, JMJD2A Tudor inconclusive, HP1b chromo inh inconclusive
O=C(N/N=C/c1cccnc1)c1cc2c(ccc3ccccc32)o1	none
COc1ccc(NC(=O)c2cc([N+](=O)[O-])ccc2NC(=O)CNCc2ccccn2)c(OC)c1	BAZ2B inh inconclusive, Sfp inh 45µM, G9a inh 28µM, JMJD2A Tudor 79µM
COc1cc(/C=N/NC(=O)CCN2CCN(C)CC2)cc2c1OCO2	JMJD2A Tudor 0.794µM, HP1b chromo inh inconclusive
COc1ccc(/C=N/Nc2ccc([N+](=O)[O-])cc2)cc1O	BAZ2B inh 50µM, G9a inh inconclusive, JMJD2A Tudor inconclusive, HP1b chromo inh inconclusive
CC12C=C(/C=C/c3ccccc3)C(C)(C1)C(c1ccccc1)CC2=O (stereo not drawn)	none (no result: BAZ2B inh, G9a inh, JMJD2A Tudor, HP1b chromo inh)
COc1cccc(N2C(=O)C(CC(=O)Nc3ccccc3)N(C3CCCCC3)C2=O)c1 (stereo not drawn)	none
Cc1ccccc1C(=O)N1CCC(C(=O)NC2CCCC2)CC1	none
CC(C)c1ccc(OCCCCN2CCCCC2)cc1	BAZ2B inh 79µM, JMJD2A Tudor 0.79µM, HP1b chromo inh inconclusive
CCOC(=O)N1CCN(Cc2nc3cc(NC(C)=O)ccc3n2C(C)C)CC1	BAZ2B inh inconclusive, JMJD2A Tudor 50.1µM (no result: Sfp inh)
O=[N+]([O-])c1cccc(C2NCC(c3ccccc3Cl)c3c2[nH]c2ccccc32)c1 (stereo not drawn)	BAZ2B inh 35µM, G9a inh 40µM, JMJD2A Tudor inconclusive, HP1b chromo inh inconclusive
Cc1nc(Cl)cc(CS(=O)(=O)c2ccc(Cl)cc2)n1	BAZ2B inh 79µM, G9a inh inconclusive
CSc1ccccc1C(=O)Nc1cc(C)ccc1C	G9a inh 40µM
Cc1cc(Cc2cc(C)c(N)cc2C)c(C)cc1N	BAZ2B inh 35.5µM (no result: G9a inh)
Clc1ccc2c(SCC3CO3)c3ccccc3nc2c1 (stereo not drawn)	none (no result: BAZ2B inh, Sfp inh, G9a inh)
COC(=O)C/C=C\[C@@H](C)[C@@H](/C=N\O[C@@H]1O[C@H](COC(C)=O)[C@H](OC(C)=O)[C@H](OC(C)=O)[C@H]1OC(C)=O)OC	none (no result: BAZ2B inh, G9a inh, JMJD2A Tudor, HP1b chromo inh)
O=C(N/N=C1/CC2C=CCC12)c1ccco1 (stereo not drawn)	JMJD2A Tudor 50µM
O=C1c2cccnc2C(=O)N1c1cccc([N+](=O)[O-])c1	BAZ2B inh 56.2µM, JMJD2A Tudor inconclusive
Cc1c2cnn(-c3ccccc3)c(=O)c2c(C)n1CCCC(=O)Nc1cc(F)ccc1F	none (no result: Sfp inh)
COc1ccc(NC(=O)C/C(C)=N/NC(=O)C(=O)Nc2cccc(Cl)c2C)c(OC)c1	G9a inh 56µM
CCOc1ccc(CCNC(=O)CCCn2c(=O)c3cccn3c3cccnc32)cc1	none (no result: Sfp inh)

Source: PubChem
